Data reported in PubChem BioAssay (NCI).
The panel holds about 83,000 compounds, 20% with a hit somewhere; the sample as a whole holds those more often.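 Step 1: grow cells in 96-well plates. Step 2: add test compound at a single concentration. Step 3: incubate 48 h. Step 4: record percent growth.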 Values without a mark were called inactive. Active and inactive are the calls of the source.

The compounds below were run on OVCAR-5 ovarian (assay: NCI-60 one-dose screen, 48 h (100 = growth as untreated, 0 = no growth, -100 = all killed)). Details: 10 µM unless noted.
Method: Growth inhibition of the OVCAR-5 human tumor cell line is measured as a screen for anti-cancer activity. Cells are grown in 96 well plates and exposed to the test compound for 48 hours. Compounds are tested at a single concentration, which is 10^-5 M for most compounds. The reported endpoint is percent growth (GI% or GIPRCNT), where numbers from 0 - 100% represent growth inhibition, and numbers from -100% - 0 represent cell death. For example, a value of 40 represents 60% growth inhibition. A value of 0 means no net growth occurred over the course of the experiment. A value of -40 indicates 40% of cells at the beginning of the experiment died by the end of the experiment. A value of -100 means all cells are dead at the end of the experiment.
NCI-60 Human Tumor Cell Lines Screen was performed using the standard one-dose NCI protocol, which is described in more detail at https://dtp.cancer.gov/discovery_development/nci-60/default.htm.
Compounds with GIPRCNT values below 10 were considered active. Activity score was based on GIPRCNT using the following formula: […]
Score is 0 for GIPRCNT values of 100 or above, 50 for GIPRCNT values of 0, and 100 for GIPRCNT values of -100.
`COc1cc(-c2nc3cc(Cl)c(Cl)cc3[nH]2)ccc1OCC(=O)N=Nc1c(O)[nH]c2ccc([N+](=O)[O-])cc12` showed a growth of 105%.
For `O=C(CN1C(=O)CCC1=O)Nc1ncc(Cc2ccc(F)cc2)s1`, the growth was 97.3%.
Work on `O=C(/C=C/c1cccs1)c1ccc(Cl)nc1` yielded a growth of 103%.
For `COC(=O)CCC(=O)C(=O)OC`, the growth was 23.6% [10 mM].
In the case of `COc1cc(-c2csc(NC(=O)c3cc(-n4cnc(C)c4)cc(C(F)(F)F)c3)n2)cc(OC)c1OC`, the growth is reported as 104%.
With `CCOC(=O)C#Cc1c(C(=O)OCC)nnn1[C@@H]1O[C@H](CO)[C@H]2OC3(CCCCC3)O[C@H]21` the growth was 105%.
`CCN(CC)CCCN1C(=O)c2c(c(C)c3c(oc4cc(O)ccc43)c2C)C1=O` was tested, and the growth was -77.2% (active).
With `Cc1ccc(-n2c(=S)[nH]c3sc4c(c3c2=O)CCC(=O)C4)cc1` the growth was 87.4%.
`Nc1nc2c([nH]1)c1[nH]c3ccccc3c1c1[nH]c3ccccc3c21` gave a growth of 85.9%.
`Cc1ccccc1/C=C1\CN(C(=O)OC(C)(C)C)C/C(=C\c2ccccc2C)C1=O` gave a growth of 51.1%.
Compound `Cc1ccc(CNc2ccc(Cl)cc2NCc2ccc(C)c(O)c2)cc1O` has a growth of 73.6%.
`COc1ccc2c(O)c(/C=C3\N=Nc4ncccc43)oc2c1C[C@H]1CCNC[C@H]1F` gave a growth of 16%.
`Cc1ccccc1Cn1cnc2ccc(-c3cc(NC(=O)c4ccc(NC5CCN(C)CC5)cc4)n[nH]3)cc21` gave a growth of 69.9%.
For `Cc1cccc(N2CCN(CC(O)COc3ccc(Cl)cc3)CC2)c1` (stereo not given), the growth was 116%.
Work on `Cc1nc2c(=O)[nH]c(SCC(=O)Nc3cccc(F)c3)nc2[nH]c1=O` yielded a growth of 103%.
For `C/C(=C(/c1ccc(Cl)cc1)c1ccc(OCCN2CCCC2)cc1)c1ccc(Cl)cc1`, the growth was 88.9%.
`N#CCSc1nnc2n(Cc3ccccc3)c(=O)c3c4c(sc3n12)CCCC4` was tested, and the growth was 92.2%.
`COc1cc(CNS(=O)(=O)c2ccc(C)cc2)ccc1OCc1cn(-c2ccc(F)cc2)nn1` was tested, and the growth was 102%.
`O=C(Nc1cccnc1Nc1ccc(F)cc1)c1cn(Cc2cccc(Oc3ccccc3)c2)nn1` gave a growth of 115%.
With `S=C1CCSC(=S)N1CCCN1C(=S)CCSC1=S` the growth was 82.8%.
`Fc1ccc(Nc2nc3nonc3nc2Nc2ccc(I)cc2)cc1` was tested, and the growth was 37.5%.
Work on `CCc1ccc(Oc2cn[nH]c2-c2ccc(OCCc3ccc(F)cc3)cc2O)cc1` yielded a growth of 90.6%.
For `C=C(CNCCc1ccc(O)cc1)[C@@H]1CC[C@]2(CO)CC[C@]3(C)[C@H](CC[C@@H]4[C@@]5(C)CCC(NCCO)C(C)(C)[C@@H]5CC[C@]43C)[C@@H]12` (stereo not given in full), the growth was 4.67% (active).
For `CN1CCN(c2ccc(NC(=O)c3nc4ccc5[nH]ncc5c4c4c3CCCC4)cc2C(F)(F)F)CC1`, the growth was 85.5%.
`CC[C@]12C=CCN3CC[C@@]4(c5cc(NC(=O)CCC(=O)OCc6cn(Cc7ccc(F)cc7)nn6)c(OC)cc5N(C)[C@H]4[C@@](O)(C(=O)OC)[C@@H]1OC(C)=O)[C@@H]32` was tested, and the growth was 100%.
`COc1cc(-c2nc(SCCC(C)C)nc(Nc3ccccc3Cl)c2C#N)cc(OC)c1OC` was tested, and the growth was 89.7%.
For `Fc1cc2c(cc1Cl)N(c1ncnc3ccc(-c4cnc5[nH]ncc5c4)cc13)CC2`, the growth was 38.4%.
Work on `C=C1CC[C@@H]2[C@](C)(COC(C)=O)[C@H](OC(C)=O)CC[C@@]2(C)[C@@H]1CC(Sc1ccccc1)C1=CCOC1=O` (stereo not given in full) yielded a growth of 39.8%.
`COc1cc(CNS(=O)(=O)c2ccc(C)cc2)ccc1OCc1cn(-c2ccc(Br)cc2)nn1` was tested, and the growth was 108%.
`C=C(C)[C@@H]1CC[C@]2(C(=O)O)CC[C@]3(C)[C@H](CC[C@@H]4[C@@]5(C)C[C@@H](Cc6cn(CCO[C@@H]7O[C@H](COC(C)=O)[C@H](OC(C)=O)[C@H](OC(C)=O)[C@H]7OC(C)=O)nn6)[C@H](O)C(C)(C)[C@@H]5CC[C@]43C)[C@@H]12` gave a growth of 97.3%.
`O=C(O)CNC1=C(Cl)C(=O)c2ccccc2C1=O` gave a growth of 118%.
With `Cc1cc2c([nH]1)CSc1cc(S(=O)(=O)c3ccccc3)c(=O)[nH]c1-2` the growth was 69.9% [100 µM].
Compound `Cc1ccc(-c2nc(N3CCNCC3)c3oc(-c4ccccc4)nc3n2)cc1` has a growth of 14.7%.
`Cc1ccc2c(n1)C(=O)c1[nH]c3ccccc3c1C2=O` was tested, and the growth was 67.9%.
`COc1cc(NC(C)CCCNC(C)C)c2ncccc2c1OC` (stereo not given) gave a growth of 91.4%.
In the case of `COc1ccc(/C=C2\COc3ccc(O)c(O)c3C2=O)cc1`, the growth is reported as -12.3% (active).
`C#CCOc1ccc2ncnc(Nc3ccc(NC(=O)CCl)cc3)c2c1` gave a growth of 30.5%.
In the case of `CC(C)=NNc1ccccn1`, the growth is reported as 54.4%.
`COC(C(=O)[C@@H](O)[C@@H](C)O)[C@@H]1Cc2cc3cc(O[C@H]4C[C@@H](O[C@H]5C[C@@H](O)[C@H](O)C(C)O5)[C@H](O)C(C)O4)c(C)c(O)c3c(O)c2C(=O)[C@H]1O[C@H]1C[C@@H](O[C@H]2C[C@@H](O[C@H]3C[C@@H](O)[C@H](OC)C(C)O3)[C@@H](O)C(C)O2)[C@H](O)C(C)O1` (stereo not given in full) gave a growth of 14.8%.
For `CCc1nc2c(=O)[nH]cnc2o1`, the growth was 107%.
